Four compounds from PubChem BioAssay (EPA / NIEHS) can be followed below.

The nature of assay [1]: APR_HepG2_P-H2AX_72hr: Apredica 72-hour HepG2 Assay for H2AX Phosphorylation (AID 2282916).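 Note: phospho-histone H2A.x immunostain intensity per cell marking DNA damage.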 Particulars: imaging, actives raise or lower the signal. Put shortly:
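Readout: phospho-H2A.x immunofluorescence (FITC secondary) plus Hoechst nuclear stain, high-content imaging at 20x, six fields/well. HepG2, 72 hr compound exposure, 0.39–200 uM, final DMSO 0.5% v/v. Gain or loss fitted relative to DMSO baseline.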

Assay [2] in a line: APR_HepG2_MitoMembPot_72hr: Apredica 72-hour HepG2 Assay for Mitochondrial Membrane Potential (AID 2282917). Particulars: imaging, actives raise or lower the signal. The gist of the method:
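HepG2 cells dosed 72 hr with compound at 0.39–200 uM in duplicate, 0.5% v/v DMSO final. Mitochondria stained with 250 nM MitoTracker Red CMXRos for 30 min before formaldehyde fixation, imaged by high-content fluorescence; bidirectional fit versus DMSO.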

Assay [3] is described as follows: APR_HepG2_MitoticArrest_72hr: Apredica 72-hour HepG2 Assay for Mitotic Arrest (AID 2282918). Particulars: high-content imaging, actives raise or lower the signal. Put shortly:
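HepG2, 72 hr exposure, 0.39–200 uM in duplicate, 0.5% v/v DMSO final. Formaldehyde-fixed, Triton-permeabilized, anti-phospho-histone H3/FITC plus Hoechst. ArrayScan imaging at 20x; curves fit bidirectionally against DMSO baseline.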

The nature of assay [4]: APR_HepG2_MicrotubuleCSK_72hr: Apredica 72-hour HepG2 Assay for Microtubule CSK Stabilty (AID 2282919). Particulars: HepG2 microtubule cytoskeleton, high-content imaging, actives raise or lower the signal. The gist of the method: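 HepG2, 72 hr cmpd exposure, 0.39–200 uM (10 pts, duplicate), 0.5% DMSO. 3.7% formaldehyde fix, 0.5% Triton perm, anti-alpha-tubulin/Cy5 plus Hoechst. HCS fluorescence intensity; bidirectional fit vs DMSO baseline; taxol as positive control.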

Assay [5] can be described thus: APR_HepG2_P-H2AX_24hr: Apredica 24-hour HepG2 Assay for H2AX Phosphorylation (AID 2282920). Particulars: high-content imaging, actives raise or lower the signal. Put shortly: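 HCS fluorescence imaging of phospho-H2A.x immunostain (with Hoechst 33342 nuclear counterstain) in HepG2 after 24 hr compound exposure; 10 concentrations, 0.39–200 uM, duplicate wells, 0.5% v/v DMSO. Gain or loss of signal fitted relative to DMSO baseline.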

Assay [6] can be described thus: APR_HepG2_StressKinase_72hr: Apredica 72-hour HepG2 Assay for Stress Kinase (AID 2282921). Particulars: HepG2 stress kinase (phospho-c-Jun) imaging, actives raise or lower the signal. The gist of the method: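 Phospho-c-Jun immunofluorescence measured by high-content imaging at 20x, six fields per well; bidirectional curve fitting against DMSO as baseline. Dosing: 0.39–200 uM, 72 h, 0.5% DMSO final.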

Assay [7] is described as follows: APR_HepG2_StressKinase_24hr: Apredica 24-hour HepG2 Assay for Stress Kinase (AID 2282922). Particulars: HepG2 stress kinase (phospho-c-Jun) imaging, actives raise or lower the signal. The gist of the method:
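Read-out: phospho-c-Jun immunofluorescence (Cy3 secondary) quantified by high-content imaging at 20x, nuclei defined by Hoechst 33342. Human HepG2 liver cells dosed 24 hr, 0.39–200 uM, DMSO 0.5% v/v; gain or loss of signal fitted relative to DMSO.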

Assay [8] in a line: APR_HepG2_p53Act_72hr: Apredica 72-hour HepG2 Assay for p53 Activation (AID 2282923).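 Note: average cellular p53 protein immunofluorescence intensity in HepG2 cells.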 Particulars: high-content imaging, actives raise or lower the signal. The gist of the method: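 Readout: p53 immunofluorescence quantified by automated high-content imaging at 20x, six fields per well, nuclei located via Hoechst. Dosing ran 72 hr over ten concentrations from 0.39 to 200 uM; bidirectional curve fitting against DMSO baseline.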

Assay [9] can be described thus: APR_HepG2_MitoMass_72hr: Apredica 72-hour HepG2 Assay for Mitochondrial Mass (AID 2282924).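 Note: MitoTracker Red CMXRos stain intensity per cell imaged as mitochondrial mass.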 Particulars: high-content imaging, actives raise or lower the signal. Put shortly:
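Read-out: MitoTracker Red fluorescence intensity from automated imaging (20x, six fields per well) in human HepG2 liver cells. Dosing ran 72 hr, 0.39–200 uM, 0.5% DMSO; bidirectional curve fitting versus DMSO baseline.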

A short description of assay [10]: APR_HepG2_NuclearSize_72hr: Apredica 72-hour HepG2 Assay for Nuclear Size (AID 2282925). Particulars: high-content imaging, actives raise or lower the signal. The gist of the method: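 Read-out: nuclear diameter from Hoechst 33342 images (ArrayScan, 20x, six fields/well), via cell-cycle image analysis. HepG2 were dosed 0.39–200 uM for 72 hr in 0.5% DMSO. Bidirectional fit relative to DMSO.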

Assay [11] can be described thus: ATG_CRE_CIS: Attagene CIS-FACTORIAL HepG2 Assay for human cAMP Responsive Element (CRE) binding protein 3 (AID 2282926). Particulars: HepG2 CRE cis-reporter, Attagene multiplexed mRNA; actives raise or lower the signal. The gist of the method: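 Readout: fluorescently labelled reporter transcripts resolved by capillary electrophoresis after RT-PCR, taken 24 h post-dosing in transfected HepG2. Endogenous transcription factor activity drives each cis-element reporter; gain or loss of signal fitted relative to DMSO control.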

Assay [12] deals with CCAAT/enhancer-binding protein beta (Homo sapiens) (UniProt P17676). As to the kind of experiment: ATG_C_EBP_CIS: Attagene CIS-FACTORIAL HepG2 Assay for human CCAAT/Enhancer Binding Protein (C/EBP) beta (AID 2282927). Particulars: HepG2 Attagene cis-factorial transcription factor reporter; actives raise or lower the signal. Put shortly:
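HepG2, transient MRTU transfection, 24 h treatment. RT-PCR plus CE fluorescence; DMSO negative control, bidirectional fit.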

Assay [13] in a line: ATG_CMV_CIS: Attagene CIS-FACTORIAL HepG2 Assay for human CMV (Internal Marker) (AID 2282928).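 Note: endpoint acts as a background internal control marker rather than a target.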 Particulars: HepG2 CMV promoter reporter, transcription factor profiling; actives raise or lower the signal. The gist of the method: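 Readout: fluorescent reporter cDNA fragments separated by capillary electrophoresis after RT-PCR and HpaI cut. Cells: HepG2 carrying transfected cis-promoter reporter constructs, dosed 24 h. Endpoint serves as background internal-marker control, fit bidirectionally versus DMSO.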

The target in assay [14] is Aryl hydrocarbon receptor (Homo sapiens) (UniProt P35869). Briefly: ATG_Ahr_CIS: Attagene CIS-FACTORIAL HepG2 Assay for human Aryl Hydrocarbon Receptor (Ahr) (AID 2282930). Particulars: HepG2 AhR cis-factorial reporter transcription; actives raise or lower the signal. Put shortly:
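Endogenous factor activity is tracked through cis-promoter reporter units transfected into HepG2 cells. Transcript levels at 24 h are read by fluorescent RT-PCR and capillary electrophoresis, with activity in either direction scored relative to DMSO.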

The nature of assay [15]: ATG_AP_2_CIS: Attagene CIS-FACTORIAL HepG2 Assay for human Activator Protein 2 (AP-2) (AID 2282932). Particulars: HepG2 AP-2 cis-reporter, Attagene transcription factor profiling; actives raise or lower the signal. Put shortly:
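Read-out: fluorescent reporter mRNA via RT-PCR and capillary electrophoresis, 24 h post-dose in transiently transfected HepG2. Endogenous factors drive cis-promoter reporters; gain or loss of signal fitted bidirectionally against DMSO.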

A short description of assay [16]: ATG_BRE_CIS: Attagene CIS-FACTORIAL HepG2 Assay for human Bone Morphogenetic Protein (BMP) Response Element (BRE) (AID 2282933). Particulars: HepG2 BMP response element reporter, Attagene transcription factor profiling; actives raise or lower the signal. The gist of the method: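 After a 24 h chemical treatment, transiently transfected HepG2 cells were lysed for RNA; reporter transcripts were quantified by fluorescent RT-PCR and capillary electrophoresis, normalised to DMSO.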

The target in assay [17] is Retinoic acid receptor alpha (Homo sapiens) (UniProt P10276). Briefly: ATG_DR5_RAR_CIS: Attagene CIS-FACTORIAL HepG2 Assay for human Retinoic Acid Receptor Alpha (RARE), DR5 submotif (AID 2282934). Particulars: HepG2 Attagene cis-factorial RARE DR5 reporter, mRNA; actives raise or lower the signal. The gist of the method: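 After 24 h of chemical exposure, transiently transfected HepG2 cells were lysed for total RNA; the DR5-regulated reporter transcript was quantified via RT-PCR and capillary electrophoresis, with activity fitted bidirectionally against DMSO.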

Assay [18] has as its target Transcription factor E2F1 (Homo sapiens) (UniProt Q01094). As to the kind of experiment: ATG_E2F_CIS: Attagene CIS-FACTORIAL HepG2 Assay for human E2F Transcription Factor 1 (AID 2282935). Particulars: HepG2 Attagene cis-reporter, E2F reporter RNA transcripts; actives raise or lower the signal. The gist of the method: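 Transient MRTU transfection of HepG2; 24 h compound exposure; RNA → oligo(dT) RT → PCR → FAM label → HpaI cut → CE fluorescence. Gain/loss of signal fit against DMSO.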

The structures appear in SMILES notation. Calls of active or inactive are those of the source. Rule for the calls: active = hit-call score of the fitted dose curve at least 0.9, where 1 is the maximum; inactive = score below 0.9.

Aryl hydrocarbon receptor (Homo sapiens), sequence (P35869 whole entry, looked up): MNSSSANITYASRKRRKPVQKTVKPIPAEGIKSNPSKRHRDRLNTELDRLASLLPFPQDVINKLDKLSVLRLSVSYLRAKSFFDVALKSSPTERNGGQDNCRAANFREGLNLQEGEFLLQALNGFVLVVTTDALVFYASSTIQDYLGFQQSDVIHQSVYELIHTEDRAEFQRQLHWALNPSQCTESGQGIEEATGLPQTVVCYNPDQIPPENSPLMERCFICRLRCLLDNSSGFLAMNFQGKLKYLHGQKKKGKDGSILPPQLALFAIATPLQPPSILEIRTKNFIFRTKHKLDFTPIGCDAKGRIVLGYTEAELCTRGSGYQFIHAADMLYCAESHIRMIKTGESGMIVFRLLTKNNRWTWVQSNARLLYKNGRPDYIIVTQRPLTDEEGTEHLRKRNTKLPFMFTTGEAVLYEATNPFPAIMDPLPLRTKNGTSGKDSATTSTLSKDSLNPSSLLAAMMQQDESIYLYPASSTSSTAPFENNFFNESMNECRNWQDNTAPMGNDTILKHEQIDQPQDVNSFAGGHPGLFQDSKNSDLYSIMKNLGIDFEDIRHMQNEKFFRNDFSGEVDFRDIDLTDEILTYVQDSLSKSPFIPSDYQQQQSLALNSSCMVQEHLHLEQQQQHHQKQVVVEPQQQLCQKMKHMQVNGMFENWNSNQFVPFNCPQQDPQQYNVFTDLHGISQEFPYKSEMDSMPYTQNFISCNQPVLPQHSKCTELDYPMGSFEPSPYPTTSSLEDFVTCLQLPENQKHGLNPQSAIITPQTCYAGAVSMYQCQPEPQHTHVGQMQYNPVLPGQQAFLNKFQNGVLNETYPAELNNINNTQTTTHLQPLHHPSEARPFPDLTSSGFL
Retinoic acid receptor alpha (Homo sapiens), sequence (P10276 whole entry, looked up): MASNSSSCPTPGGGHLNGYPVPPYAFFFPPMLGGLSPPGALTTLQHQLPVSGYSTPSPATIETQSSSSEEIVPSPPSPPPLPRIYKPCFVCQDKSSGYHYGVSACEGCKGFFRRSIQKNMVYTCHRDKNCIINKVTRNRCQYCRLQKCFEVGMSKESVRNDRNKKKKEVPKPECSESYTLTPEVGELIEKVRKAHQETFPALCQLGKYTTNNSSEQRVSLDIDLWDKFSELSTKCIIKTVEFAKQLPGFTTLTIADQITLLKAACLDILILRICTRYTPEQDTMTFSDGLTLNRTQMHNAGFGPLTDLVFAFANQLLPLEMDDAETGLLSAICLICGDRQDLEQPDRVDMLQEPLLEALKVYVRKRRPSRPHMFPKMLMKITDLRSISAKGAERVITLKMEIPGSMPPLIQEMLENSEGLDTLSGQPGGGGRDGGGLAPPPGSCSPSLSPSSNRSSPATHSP
CCAAT/enhancer-binding protein beta (Homo sapiens), sequence (P17676 whole entry, looked up): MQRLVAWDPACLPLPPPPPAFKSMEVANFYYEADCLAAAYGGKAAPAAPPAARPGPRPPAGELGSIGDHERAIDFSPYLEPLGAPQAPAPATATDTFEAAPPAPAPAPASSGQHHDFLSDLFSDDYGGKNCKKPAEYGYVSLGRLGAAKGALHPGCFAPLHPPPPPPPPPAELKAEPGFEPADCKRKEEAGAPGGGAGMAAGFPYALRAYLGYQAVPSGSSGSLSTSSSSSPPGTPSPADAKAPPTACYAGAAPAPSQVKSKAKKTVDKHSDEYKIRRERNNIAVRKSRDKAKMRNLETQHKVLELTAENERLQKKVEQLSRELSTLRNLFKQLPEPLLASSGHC
Transcription factor E2F1 (Homo sapiens), sequence (Q01094 whole entry, looked up): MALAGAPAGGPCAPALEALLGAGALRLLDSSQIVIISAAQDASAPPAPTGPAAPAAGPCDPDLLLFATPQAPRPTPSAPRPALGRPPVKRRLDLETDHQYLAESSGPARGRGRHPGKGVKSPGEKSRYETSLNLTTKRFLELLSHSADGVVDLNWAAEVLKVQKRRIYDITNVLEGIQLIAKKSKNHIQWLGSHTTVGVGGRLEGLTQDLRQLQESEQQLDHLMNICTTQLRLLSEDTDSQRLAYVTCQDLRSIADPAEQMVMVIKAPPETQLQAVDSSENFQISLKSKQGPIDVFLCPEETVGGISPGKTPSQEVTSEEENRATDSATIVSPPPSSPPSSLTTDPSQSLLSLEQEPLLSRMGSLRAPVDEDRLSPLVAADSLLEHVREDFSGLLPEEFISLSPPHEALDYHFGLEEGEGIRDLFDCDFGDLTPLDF

Take `CCOC(=O)CC(SP(=O)(OC)OC)C(=O)OCC` (configuration not stated): the result in assay [1], in assay [2], in [3], in assay [4], in assay [5] and in assay [6] was inactive. In addition, the result in [7], in assay [8], in assay [9], in [10], in assay [11] and in assay [12] was inactive. Moreover, the call in assay [13], in [14], in assay [15], in assay [16], in [17] and in assay [18] was inactive.

In the case of `CCOP(=S)(OCC)SCCSCC`, the outcome in assay [1], in assay [2], in assay [3], in [4], in [5] and in [6] was inactive. The result in [7], in assay [8], in assay [9], in assay [10], in assay [11] and in assay [12] was inactive. In addition, the compound was classed as inactive in [13], in assay [14], in [15], in [16], in assay [17] and in assay [18].

In the case of `CCOP(=S)(OCC)Oc1ccc([N+](=O)[O-])cc1`, the result in assay [1], in assay [2], in assay [3], in assay [4], in assay [5] and in [6] was inactive. The result in assay [7], in assay [8], in assay [9], in assay [10], in [11] and in assay [13] was inactive. Besides, the result in assay [15], in assay [16], in [17] and in assay [18] was inactive. Moreover, the AC50 (as a rule, the concentration at which the activity in the assay is half-maximal) in [12] is 13.5 µM (active); in [14], 30.9 µM (active).

Take `S=C1NCCN1`: the call in assay [1], in [2], in [3], in assay [4], in assay [5] and in assay [6] was inactive. The call in [7], in [8], in assay [9], in assay [10], in assay [11] and in assay [12] was inactive. For the same compound, the compound was called inactive in assay [13], in [14], in [15], in [16], in assay [17] and in [18].
